Measured values reported in PubChem BioAssay AID940 (Emory University Molecular Libraries Screening Center, 2007).
Hit rate of the full screen: of about 260,000 compounds, about 2,200 (0.85%) were called active.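 How the source made its calls: active means compounds whose cAMP rise, as percent of the full-agonist control response, exceeds 60; inactive means the rest.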 For the sample, actives were picked, then their nearest neighbours and some compounds at random.

The compounds below were run against Prostaglandin E2 receptor EP2 subtype (Homo sapiens) (UniProt P43116) (assay: EP2 receptor modulators, cAMP readout, primary screen, cell-based, HTRF cAMP, PGE2 stimulation (AID 940;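 further: rat C6 glioma line stably carrying human EP2 under a CMV promoter; the protocol text gives 20 µM as final concentration; 100% = response of wells given 1 µM PGE2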)). Conditions: EP2-expressing cells, cAMP HTRF FRET, PGE2 co-stimulation; at 25 µM; hits give high values.
Chain of Prostaglandin E2 receptor EP2 subtype (Homo sapiens) (P43116 whole entry, looked up): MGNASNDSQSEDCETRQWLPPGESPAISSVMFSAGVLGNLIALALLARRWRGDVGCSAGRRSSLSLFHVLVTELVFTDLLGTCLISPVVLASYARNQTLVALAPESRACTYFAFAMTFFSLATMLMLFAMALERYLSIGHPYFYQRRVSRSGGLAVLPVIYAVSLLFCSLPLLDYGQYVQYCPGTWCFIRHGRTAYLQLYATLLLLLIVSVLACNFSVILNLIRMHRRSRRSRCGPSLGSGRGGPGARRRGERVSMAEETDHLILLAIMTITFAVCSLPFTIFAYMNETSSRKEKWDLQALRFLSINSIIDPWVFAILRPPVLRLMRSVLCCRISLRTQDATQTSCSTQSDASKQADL

induction, inactive:
COc1ccc(CN(Cc2cn[nH]c2-c2ccc(O)cc2)CC2CCCO2)cc1 (stereo not drawn) 18.7%
O=C(NCc1nc(-c2cccnc2)n[nH]1)C(c1ccccc1)C1CCCCC1 (stereo not drawn) 24.6%
CCCc1cc(-c2n[nH]c(=S)n2CC)c2ccccc2n1 20.9%
Cc1cc(=O)n2c3c(cccc13)CCC2 1.93%
COc1ccc(C(=O)N2CC3(C)CC2CC(C)(C)C3)cc1OC (stereo not drawn) -6.8%
CCOC(=O)C1=C(C)NC(=O)NC1c1ccccc1 (stereo not drawn) 19%
Cc1occc1-c1nn(C2CCN(S(=O)(=O)N(C)C)CC2)c(=O)o1 -53%
Cc1ccccc1-n1c(SCC(=O)N2CCCCCC2)nnc1-c1cccnc1 -15.5%
COc1ccccc1Cc1nnc(NC(=O)c2cnc(SC)nc2)s1 -0.63%
CC(=O)c1c(-c2ccccc2)c2ccccc2[nH]c1=O 7.65%
CCN(CC)C(=O)CSc1nc2c(C)c(C)ccc2cc1C#N 27.6%
Cc1ccc(NC(=O)CSc2nccc(=O)[nH]2)c(C)c1 -21.1%
COc1ccc2cc(C)c3nn(CC(=O)N4CCC(C)CC4)c(=O)n3c2c1 -70.2%
O=C(CCn1c(SCC(=O)c2ccccc2)nc2ccccc2c1=O)NCc1ccc(F)cc1 11.2%
O=c1cc(N2CCN(Cc3ccccc3)CC2)c(-c2ccccc2)n[nH]1 -2.25%
Cc1cc2c(cc3c(=O)n(CC(=O)N(Cc4ccncc4)C4CC4)nc(C)n32)s1 41.2%
CCc1nn(CC(=O)NC(C)c2ccccn2)c(=O)c2cc3ccsc3n12 (stereo not drawn) -14.5%
Cc1ccc2[nH]c(=O)c(C(c3nnnn3Cc3ccc(F)cc3)N3CCCC3)cc2c1 (stereo not drawn) -4.96%
Cc1noc(C)c1CSCC(=O)Nc1nc2ccc(Oc3ccccc3)cc2s1 -9.73%
CC1(C)CCC[C@@]2(C)C1[C@@H](O)C[C@]1(C)C2CC[C@@H]2[C@@]3(C)CC[C@H](C(C)(C)O)[C@@H]3CC[C@@]21C (stereo partly drawn) 16.7%
COc1ccccc1-c1ocnc1C(=O)Nc1ccc(N2CCC(C)CC2)c(C(N)=O)c1 -7.54%
CSc1ccccc1C(=O)Nc1cccc(C(C)=O)c1 10.1%
CC(C)c1nc(N2CCOCC2)c(C#N)c2c1COC(C)(C)C2 -103%
CCn1nnnc1SCC(=O)Nc1cccc(C(C)=O)c1 -7.36%
COC(=O)c1sccc1NC(=O)CCC1CCCC1 11.9%
CC1Cc2ccccc2N1C(=O)c1cc2sccc2n1Cc1ccccc1 (stereo not drawn) 54.1%
CCCn1c(=O)[nH]c2c(C(N)=O)nc(-c3ccccc3F)nc21 -12.9%
Cc1ccc(Nc2ccc(C(N)=O)cc2[N+](=O)[O-])cc1 -57.7%
Cc1ccc2c(c1)C(=O)CC1(CCN(C(=O)N3CCOCC3)CC1)O2 -15.2%
O=C(COC(=O)c1ccccn1)Nc1cccc2ccccc12 -6.19%

induction, active:
c1ccc(C(c2nnnn2C2CCCCC2)N2CCc3ccccc3C2)cc1 (stereo not drawn) 68.5%
CCNC(=O)c1c(O)c2cccc3c2n(c1=O)CC3 60.8%
COc1ccc2c(c1)C(C)=CC(C)(C)N2C(=O)CNCc1ccc2c(c1)OCO2 62.2%
Oc1ccc(/C=N/N(Cc2ccccc2)c2ccccc2)cc1 67.5%
C/C=N/N(c1ccccc1)c1ccccc1 64.5%
COC(=O)c1sccc1NC(=O)COc1ccc(Cl)cc1 61.7%
O=C1Cc2ccccc2Sc2ccc(Cl)cc21 61.4%
CCSc1nnc(-c2cc3c(s2)-c2ccccc2CC3)o1 63.3%
